The values that follow come from PubChem BioAssay (EPA / NIEHS).

Where “and” joins values, the source holds several entries; their conditions need not be identical. Equal values may be shown once. Calls of active or inactive are those of the source. How the source made its calls: active means hit-call score of the fitted dose curve at least 0.9, where 1 is the maximum; inactive means score below 0.9.

Read-out in this test: Vascular cell adhesion molecule 1 (VCAM1), VCAM1 (gene 7412)
In words: BSK_4H_VCAM1: BioMAP Diversity Plus: 4H Assay for Vascular cell adhesion molecule 1 (VCAM1) Biomarker Activity (AID 2283033). Particulars: primary human endothelial cells (HUVEC); actives raise or lower the signal. How it is done: BSK_4H is a cell-based, multiplexed-readout assay that uses umbilical vein endothelium, a human vascular primary cell, with measurements taken at 24 hours after chemical dosing in a 96-well plate.BSK_4H_VCAM1 is an assay component measured in the BSK_4H assay. It measures VCAM-1 antibody related to regulation of gene expression using ELISA technology.Data from the assay component BSK_4H_VCAM1 was analyzed into 1 assay endpoint. This assay endpoint, BSK_4H_VCAM1, was analyzed with bidirectional fitting relative to DMSO as the negative control and baseline of activity. Using a type of binding reporter, gain or loss-of-signal activity can be used to understand changes in the signaling as they relate to the gene VCAM1. Furthermore, this assay endpoint can be referred to as a primary readout, because this assay has produced multiple assay endpoints where this one serves a signaling function. To generalize the intended target to other relatable targets, this assay endpoint is annotated to the cell adhesion molecules intended target family, where the subfamily is Immunoglobulin CAM.
The levels of cell surface (or secreted, indicated by the prefix "s") biomarker endpoints were measured by ELISA. Overt cytotoxicity to cells in confluent adherent cultures (all systems other than the BT system) was assessed by measuring total protein levels using sulforhodamine B (SRB) staining in parallel cultures at the time of biomarker measurements, indicated as SRB endpoints. For proliferation assays for adherent cell types, individual cell types are cultured at sub-confluence and relative cell numbers quantified by SRB staining at time points optimized for each system (48 h: 3C and CASM3C systems; 72 h: BT and HDF3CGF systems; 96 h: SAg system). SRB was performed by staining cells with 0.1% SRB after fixation with 10% TCA and reading wells at 560 nm.Viability and proliferation of PBMC (T cells) was quantified by Alamar Blue reduction for the SAg and BT systems. For PBMC viability (referred to as PBMC Cytotoxicity within the assay endpoint names), cells were plated (75,000/well in a 96-well plate) and then chemical samples added for 1 h before addition of activators, SEB and TSST-1 (20 ng/mL final concentration each). Cells were incubated for 90 h. Then, Alamar Blue (20 uL/well) (Invitrogen, Cat DAL1100) was added for 6 h, and the plates were read with a fluorescence microplate reader at 546/580 nm (excitation/emission). For PBMC proliferation, cells were plated and activated as above but incubated for only 16 h prior to addition of Alamar Blue. Plates were read after 6 h.
Regarding `Cn1cc(-c2ccccc2)c(=O)c(-c2cccc(C(F)(F)F)c2)c1`, the outcome was inactive.

Take `Nc1cc(Cl)cc(C(=O)O)c1Cl`: the result was inactive.

Take `Oc1ccc2ccc3cccc4ccc1c2c34`: the AC50 was 34 µM (active).

In the case of `Brc1ccc(Oc2ccccc2)cc1`, the result was inactive.

Consider `CCN(CC)CCO`, for which the outcome was inactive.

Take `CC(C)(O)c1cnn2c(-c3ccc(F)c(-c4c(F)cccc4C#N)c3)cnc2n1`: the result was inactive.

Consider `Clc1ccccc1Cl`, for which the outcome was inactive.

As to `ClCCOCCCl`, the result was inactive.

For `CCOc1cccc(C2(N3CCN(c4ccccc4)CC3)CCC(C)CC2)c1` (stereo not given), the outcome was inactive.

With `CCCCOC(=O)c1ccccc1C(=O)OCc1ccccc1`, the outcome was inactive.

As to `COc1cc(C=O)cc2c1[C@H](COC(N)=O)[C@]1(OC(C)=O)ON2C[C@H]2[C@@H]1N2C(C)=O`, the AC50 is 13.4 µM (active).

As to `CC(C)COC(=O)c1ccccc1C(=O)OCC(C)C`, the AC50 was 14.1 µM (active).

On to `OCCOCCO`, for which the result was inactive.

For `O=C(Oc1ccc(Br)cc1)N1CCN2CCC1CC2`, the result was inactive.

Regarding `O=[N+]([O-])C(Br)(CO)CO`, the AC50 is 27.1 µM (active).

On to `Cc1ccc(N)cc1`, for which the outcome was inactive.

For the compound `OCCCl`, the outcome was inactive.

Take `c1ccc(C2CO2)cc1` (stereo not given): the outcome was inactive.

Consider `O=C(N[C@H](c1ccccc1)[C@@H]1CN2CCC1CC2)c1c(Cl)ccc(C(F)(F)F)c1Cl`, for which the result was inactive.

In the case of `CCCCCCCCCCCCCN1CC(C)OC(C)C1` (stereo not given), the outcome was inactive.

With `COC(=O)Nc1nc2ccccc2[nH]1`, the result was inactive.

As for `CCCSC(=O)N(CCC)CCC`, the outcome was inactive.

In the case of `O=[N+]([O-])c1ccc(Oc2ccc(Cl)cc2Cl)cc1`, the outcome was inactive.

In the case of `Cc1ccc(N)c(N)c1`, the AC50 is 8.05 µM (active).

Take `Nc1ccc(Cc2ccc(N)cc2)cc1`: the outcome was inactive.

Regarding `C[N+](C)(C)CC1CO1` (stereo not given), the result was inactive.

As for `Oc1ccccc1Cl`, the outcome was inactive.

For `CCCCCCCCn1sccc1=O`, the AC50 was 9.24 µM (active).

`Clc1ccc(C(c2ccc(Cl)cc2)C(Cl)(Cl)Cl)cc1`: the AC50 was 25.9 µM (active).

With `CC(C)(OOC(C)(C)c1ccccc1)c1ccccc1`, the AC50 is 26.4 µM (active).

`COC(=O)c1ccccc1N`: the outcome was inactive.

For `c1ccc(N=Nc2ccccc2)cc1`, the result was inactive.

Regarding `CN(C)c1ccccc1`, the outcome was inactive.

For `c1ccc(NNc2ccccc2)cc1`, the result was inactive.

As for `CCC(C)c1ccc(O)cc1` (stereo not given), the result was inactive.

For the compound `CC(C)(C)OOC(=O)c1ccccc1`, the result was inactive.

For the compound `C=CCc1ccc2c(c1)OCO2`, the outcome was inactive.

Regarding `Nc1ccc(Oc2ccc(N)cc2)cc1`, the outcome was inactive.

For the compound `CCNS(=O)(=O)C(F)(F)C(F)(F)C(F)(F)C(F)(F)C(F)(F)C(F)(F)C(F)(F)C(F)(F)F`, the AC50 is 19.3 µM (active) and 16.9 µM (active) and 25.2 µM (active).

As to `CN(C)c1ccc(C(=O)c2ccc(N(C)C)cc2)cc1`, the result was inactive.

One may read the AC50 as the midpoint of the concentration-response curve, whichever way the signal moves.
